Measured values: PubChem BioAssay (NCI)
Compounds without any hit were thinned out: in the full panel of roughly 79,000, 15% have a hit. Unmarked numbers belong to inactive results. The source made the active and inactive calls. Cut-off read from the data, not from the text of the source: active = growth inhibition above about 70%; inactive = the rest.

Legend:
[1] = NCI Yeast Anticancer Drug Screen. Data for the rad50 strain (AID 155);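 note: 0% = growth of vehicle-only cultures of the same strain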; conditions: S. cerevisiae rad50 strain growth inhibition, stronger effect = higher value; at 50.0 µM unless noted
Outline: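 Yeast carrying a defined DNA repair defect were exposed to test compounds, and growth was compared with vehicle-treated controls to give percent inhibition.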

[2] = NCI Yeast Anticancer Drug Screen. Data for the mec2-1 strain (AID 157); conditions: S. cerevisiae mec2-1 strain, stronger effect = higher value; at 50.0 µM unless noted
Outline: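 mec2-1 yeast strain, carrying an alteration in DNA damage repair or cell cycle control, was exposed to compounds; growth inhibition was measured relative to vehicle-treated controls.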

[3] = NCI Yeast Anticancer Drug Screen. Data for the sgs1 mgt1 strain (AID 161);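 note: 0% = growth of cultures given vehicle only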; conditions: S. cerevisiae sgs1 mgt1 strain, stronger effect = higher value; at 50.0 µM unless noted
Outline: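 This yeast growth screen uses a strain with defined DNA-repair lesions; compound-treated growth is compared with vehicle-treated growth.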

[4] = NCI Yeast Anticancer Drug Screen. Data for the cln2 rad14 strain (AID 165);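 note: 0% = growth equal to vehicle treated cultures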; conditions: S. cerevisiae cln2 rad14 strain, stronger effect = higher value; at 50.0 µM unless noted
Outline: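 Yeast carrying cln2 and rad14 alterations (cell cycle control and DNA damage repair) were exposed to compounds. Growth inhibition was measured against vehicle-treated controls.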

[5] = NCI Yeast Anticancer Drug Screen. Data for the bub3 strain (AID 167); conditions: S. cerevisiae bub3 mutant strain, stronger effect = higher value; at 50.0 µM unless noted
Outline: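 Compounds were applied to a genetically altered yeast strain carrying a cell-cycle control defect. Growth inhibition was scored against vehicle-treated controls.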

[6] = NCI Yeast Anticancer Drug Screen. Data for the mlh1 rad18 strain (AID 175); conditions: S. cerevisiae mlh1 rad18 strain growth inhibition, stronger effect = higher value; at 50.0 µM unless noted
Outline: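 Growth inhibition of the yeast strain was measured after compound exposure and expressed relative to vehicle-treated controls. The strain carries defined defects in DNA damage repair.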

Structure (SMILES) | growth inhibition [1] | growth inhibition [2] | growth inhibition [3] | growth inhibition [4] | growth inhibition [5] | growth inhibition [6]
C(=C1CCCCC1)c1ccccn1 | -9.2% | 24.9% | -10.7% | -23.3% | -18.8% | -24.9%
O=C(O)/C(Cc1cn[nH]n1)=N\O | -20.3% | -29.9% | -51.7% | -77% | -39.4% | -32%
O=c1[nH]c(C(F)(F)F)c([N+](=O)[O-])c(=O)[nH]1 | -40.9% | -22.4% | 1.6% | -26.4% | -1.9% | -4.7%
COc1ccc(C2=C(c3ccccc3)C(=O)C3(c4ccccc4)CC23c2ccc(OC)cc2)cc1 (stereo unspecified) | -1.25% | 17.6% | 15.5% | 1.85% | 1.15% | 4.7%
COc1cc(C)c(O)c(C(=O)O)c1 | -3.7% | -7.65% | 2.25% | 0.05% | -1.45% | -4.25%
CN(C)/C(N)=N\c1nc(O)cc(=O)[nH]1 | 6.7% | -19.6% | -0.05% | -0.6% | 10.7% | 10.1%
NC(=O)C1OCOC2C(CO)OCOC12 (stereo unspecified) | -1.9% | -14.4% | -3% | -52.1% | -7.4% | -6.15%
CCNC(=O)COc1ccc(Cl)c(C)c1 | -13.6% | -31.9% | -30.4% | -33.8% | -23.2% | -29.7%
O=C(CC(=O)N1N=C(n2ccc3ccccc32)CC1c1ccccc1)Nc1ccc(Cl)cc1 (stereo unspecified) | -25.3% | -7.7% | -16.8% | 7.1% | -4.35% | -5%
N#CC(C(=O)/C(=N/Nc1nc(=S)[nH]n1N)C(C#N)c1ccccc1)c1ccccc1 (stereo unspecified) | -23.8% | -1.45% | -30.8% | 14.8% | -19.1% | -10.2%
Cc1cc(N(CCCCl)CCCCl)ccc1C=Nc1cc(Cl)c(O)c(Cl)c1 | 71.8% (active) | 6.15% | 84.8% (active) | -13.9% | 53% | 57.2%
CC1=CC(C)(C)N(C)C(N)=N1 | -4.45% | -3.1% | -5.3% | -43.2% | -2.65% | -1.75%
COc1ccc(/C=C/C(=O)O)c(OC)c1 | 1.25% | 30.9% | -7.55% | 25.2% | 28.1% | -9.7%
O=C(c1ccccc1)c1ccc2ccccc2c1 | 24.8% | 13% | 0.65% | -13.2% | 14.9% | 28.3%
OC(CN1CCCCC1)c1cc(-c2ccccc2)no1 (stereo unspecified) | 31.8% | 11.6% | 33.5% | 24.6% | 23.6% | 16.4%
COc1ccc2c(c1)[nH]c1c3ccc(OC)cc3oc(=O)c21 | -52% | -50% | -35.5% | 1.95% | -38.6% | -33.9%
O=C1CCC2OC3CCC(=O)N3CN12 (stereo unspecified) | 9.8% | 8% | 6.55% | -11.3% | 4.95% | -3.6%
O=P(O)(O)OC1OC(CO)C(O)C(O)C1O (stereo unspecified) | -16.5% | -26.2% | -3.9% | -25.6% | -24.8% | -4.75%
CCC(=O)Cc1nc2n(c1O)/C(=N/C(=O)Nc1ccc(Cl)cc1)N=N2 | -2.05% | -7.5% | -2.9% | -35.8% | -15.2% | 11.6%
NCCS(=O)(=O)O | 1.8% | 8.7% | 7.7% | 19.8% | -5.6% | -6.95%
COc1ccc(C2=NC(CO)[C@H](c3ccccc3)O2)cc1OC (stereo partly specified) | 2.35% | -13.2% | 8.05% | 17.4% | -3.75% | -7.15%

Structure (SMILES) | growth inhibition [1] | growth inhibition [2] | growth inhibition [3] | growth inhibition [4] | growth inhibition [5] | growth inhibition [6]
O=[N+]([O-])c1ncccc1O | 12.2% | -2.75% | -4.5% | 9.35% | 12% | 15.9%
Cc1ccc(N2CCC(O)C2)cc1 (stereo unspecified) | -19.4% | -8.5% | -7.05% | 4.95% | -8.4% | -25.9%
O=c1[nH]c2ccc([N+](=O)[O-])cc2nc1/C(=N/Nc1ccccc1)C(O)c1ccco1 (stereo unspecified) | -4.6% | -9.1% | -12.8% | 6% | -10.6% | 12.9%
CC1CC(=O)C(CC(=O)O)C1C(C(=O)C(=O)Nc1c(C#N)cccc1[N+](=O)[O-])[N+](=O)[O-] (stereo unspecified) | -37.7% | -16.6% | -43% | 15.8% | -43.8% | -36.8%
COc1ccccc1NC(=O)c1ccccc1 | 23.2% | 11.3% | 4.95% | -9.25% | 2.75% | 16.1%
NNC(=O)CCn1[nH]c(=O)c(Cl)c(Cl)c1=O | 13.9% | 11.8% | 19.9% | 12.9% | 16.9% | 11.4%
OC1(c2cccnc2)c2ccccc2Oc2ccccc21 | -11.8% | 7.25% | 0.7% | -28.1% | -3.7% | -8.2%
Nc1nc(CCCCc2ccc(NC(=O)CBr)cc2)c(CCCCc2ccccc2)c(=O)[nH]1 | 27.6% | 11.3% | 34.7% | 24.8% | -3.1% | 11.4%
Nc1c(Cl)ncnc1NCc1ccco1 | 5.25% | -4.2% | -13.8% | -13.8% | -1.05% | -7.85%
CCOC(=O)C(=O)C(NC(=O)Cc1ccccc1)C(=O)OCC (stereo unspecified) | 27.2% | -8.55% | 1.85% | -15.8% | -0.25% | 17.1%
O=C1CC2c3ccccc3CCN2C2=C1CCC2 (stereo unspecified) | 13.6% | 13.1% | -0.4% | -16.2% | 0.5% | 18.7%
CC(=O)c1ccc2c(c1)NC(=O)CC(C)N2 (stereo unspecified) | 0.65% | -1.25% | 11.9% | -25.6% | 5.05% | 0.3%
COc1ccc(NC(=O)CC(=O)n2nc(-c3ccccc3)c(N=Nc3ccccc3C(=O)O)c2-c2ccccc2)cc1 | -28.8% | -13.1% | -2.05% | 2.85% | 2.25% | -13.5%
O=[N+]([O-])c1cc(N(c2ccccc2)c2ccccc2)c(Cl)cc1Cl | -8.35% | -16.1% | -27.1% | -2.55% | 5.5% | -3%
CN(C)C(=S)S(=O)(=O)c1ccccc1 | 51.5% | 75.8% (active) | 81.2% (active) | 25.2% | 85.6% (active) | 91.2% (active)
COc1ccc(C(=O)O)c(Cc2ccc3ccccc3c2)c1 | 0.4% | -4.7% | 4.3% | 10% | -5.95% | 36%
Cc1ccc(C)c(NS(=O)(=O)c2ccc(Cl)cc2)c1 | 98.9% (active) | 99.2% (active) | 99.1% (active) | 99.3% (active) | 98.8% (active) | 99.2% (active)
COC(=O)c1ccc(SCCC(=O)CN2C(=O)c3ccccc3C2=O)cc1 | 18.9% | 8.5% | 17.1% | 23.1% | 4.1% | 27.8%
CCSCCC#N | 11.2% | 4.75% | -13% | 0.3% | 8.1% | -10.2%
CCCCCOC1OC(=O)C(Cl)=C1Cl (stereo unspecified) | 65.3% | 36.7% | 63.2% | 61.7% | 54.8% | 44%
